High-throughput results: PubChem BioAssay, Sanford-Burnham Center for Chemical Genomics
The list is not random: actives were taken first. Their share in the collection is about 28%.
CYP2C19 inh – blockers of cytochrome P450 2C19 activity – biochemical, luminescence, ADME assay, primary screen. inhibition, % at 5 µM. P33261. 96,000 tested, 21% active. CYP2C19 Supersomes, luciferin-H EGE luminescence, 30 min;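 active means CYP2C19 inhibition above a set limit at 5 µM in the primary screen, cut at about 50% in these data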
CYP2C9 inhib – blockers of cytochrome P450 2C9 activity – biochemical, luminescence, ADME assay, primary screen. AID 777, 2007. CYP2C9 Supersomes, luciferin-H conversion. P11712. 96,000 tested, 20% active. inhibition, % at 5 µM;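 active means blocking of liver enzyme CYP2C9 beyond about 50% at 5 µM, limit read from the data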
Target sequence (P11712 whole entry, looked up): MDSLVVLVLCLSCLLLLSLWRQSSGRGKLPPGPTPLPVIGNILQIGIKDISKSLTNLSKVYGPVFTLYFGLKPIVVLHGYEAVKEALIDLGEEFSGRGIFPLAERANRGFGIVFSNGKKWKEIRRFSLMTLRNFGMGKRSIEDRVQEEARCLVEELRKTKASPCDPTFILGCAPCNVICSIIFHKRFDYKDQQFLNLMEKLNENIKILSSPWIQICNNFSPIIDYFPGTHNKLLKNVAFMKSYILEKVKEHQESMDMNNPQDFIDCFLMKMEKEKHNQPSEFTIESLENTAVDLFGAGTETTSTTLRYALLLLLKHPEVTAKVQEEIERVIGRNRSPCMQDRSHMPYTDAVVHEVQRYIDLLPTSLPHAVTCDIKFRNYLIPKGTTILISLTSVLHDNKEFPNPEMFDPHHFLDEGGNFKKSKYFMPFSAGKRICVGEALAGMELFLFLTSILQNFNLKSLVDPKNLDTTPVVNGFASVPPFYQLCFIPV
Mac1 fbg inh – inhibitors of CD11b/CD18 adhesion to fibrinogen, primary screen, K562 cells, luminescence. Integrin beta-2 (Homo sapiens) + Integrin alpha-M (Homo sapiens), P05107+P11215. inhibition, % at 10 µM. AID 1497, 2009. ATPlite luminescence; Mn2+ added to activate the integrin. 93,000 tested, 0.54% active;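 active means primary inhibition of 50% or more at 10 µM, then 40% or more on retest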
CD11b adhes enh – enhancers of CD11b/CD18 adhesion to fibrinogen, primary screen, K562 cells, luminescence | Integrin beta-2 (Homo sapiens) + Integrin alpha-M (Homo sapiens), P05107+P11215 | ATPlite luminescence | activation, % at 10 µM | 93,000 tested, 0.07% active;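 active means 10 µM primary screen giving 50% or more activity, confirmed by 40% or more on retest at that dose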
CYP2C9 activ – human CYP2C9 activators, primary screen, biochemical, luminescence | 96,000 tested, 1.4% active | activation factor at 5 µM | Cytochrome P450 2C9 (Homo sapiens), P11712 | recombinant CYP2C9, luciferin-H conversion; stronger effect = higher value; factor 1 = untreated enzyme, 0 = blocked;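 active means activation factor of 2 or more for CYP2C9 at a 5 µM dose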
CYP2C19 activ – human CYP2C19 activators, primary screen, biochemical, luminescence. Cytochrome P450 2C19 (Homo sapiens), P33261. recombinant CYP2C19, luciferin-H EGE luminescence; stronger effect = higher value; 0 = fully inhibited enzyme, 1 = untreated enzyme. activation factor at 5 µM. 96,000 tested, under 10 active. AID 1025, 2008;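 active means activation factor of at least 2 at 5 µM in the primary screen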
Large screens that a line does not name were inactive.

COc1ccccc1C1CC(c2ccc(Cl)cc2Cl)Nc2nc(N)nn21 (stereo not drawn)	CYP2C19 inh 83
Cn1c(SCc2nc3ccccc3c(=O)[nH]2)nnc1-c1ccco1	CYP2C19 inh 50.6
CC(C)NC(=O)Cn1nnc(-c2cccc(NC(=O)c3ccccc3F)c2)n1	none
O=C(COC(=O)/C=C/c1ccc(OC(F)F)cc1)NCc1cccs1	none (no result: CYP2C19 inh, CYP2C9 inhib, CYP2C9 activ, CYP2C19 activ)
COc1cccc(CNC(=O)C2CCCN(S(=O)(=O)c3c(C)[nH]c(=O)[nH]c3=O)C2)c1 (stereo not drawn)	none
COc1ccc(NC(=O)CN2C(=O)C(C)Oc3ccccc32)c(OC)c1 (stereo not drawn)	CYP2C19 inh 79.4
COc1cccc(-c2nnn(CC(=O)NC3CCCC3)n2)c1OC	none
Cc1nn(CC#N)c(=O)n1-c1ccccc1	none
COc1ccc(N2CC(NC(=O)NCCC(C)C)CC2=O)cc1 (stereo not drawn)	none (no result: CYP2C19 inh, CYP2C9 inhib, CYP2C9 activ, CYP2C19 activ)
Cc1c(Cl)cccc1NC(=S)N1CCN(Cc2ccccc2)CC1	none (no result: Mac1 fbg inh, CD11b adhes enh)
CCC(C)(C)n1nnnc1C(C(C)C)N1CCSCC1 (stereo not drawn)	none
CN1CCN(CC(=O)Nc2ccc(Cl)cc2Cl)CC1	none
Cc1ccccc1S(=O)(=O)Cc1ccc(C(=O)NCc2cccnc2)o1	CYP2C19 inh 98.0, CYP2C9 inhib 67.4
Cc1cc(NC(=O)CSc2nnc(-c3ccoc3C)o2)no1	none
CCCn1c(=O)c2ccccc2n2c(SCCOc3ccccc3F)nnc12	CYP2C19 inh 56
C#Cc1ccc(C(=O)Nc2cc(C(N)=O)ccc2N2CCOCC2)cc1	none
Cc1noc(C)c1S(=O)(=O)N1CCC(C(=O)N2CCC(N3CCCCC3)CC2)CC1	none
CC1=NN(c2ccccc2)C(=O)/C1=C\C=C1/N(C)c2ccccc2C1(C)C	none (no result: CYP2C19 inh, CYP2C9 inhib, CYP2C9 activ, CYP2C19 activ)
CCOc1ccc2nc(SCC#N)c(C#N)cc2c1	CYP2C9 inhib 67
CN(C)c1nc(N2CCN(c3ccccc3)CC2)c(C#N)c(=O)o1	CYP2C19 inh 97
CC1CCN(C(c2ccc(N(C)C)cc2)c2nnnn2C(C)(C)C)CC1 (stereo not drawn)	CYP2C19 inh 59.5
COc1ccc(-c2cc(C(=O)OC3CCOC3=O)c3ccccc3n2)cc1OC (stereo not drawn)	CYP2C19 inh 55, CYP2C9 inhib 77
COCCC(=O)N(Cc1ccc2c(c1)OCO2)C(C(=O)NC1CCCCC1)c1ccncc1 (stereo not drawn)	none
C/C(=N\O)c1ccc2c3ccccc3n(C)c2c1	CYP2C9 inhib 55
Cc1ccc([N+](=O)[O-])cc1NC(=O)CN(C(=O)c1ccc(Cl)cc1)C1CCCCC1	none (no result: Mac1 fbg inh, CD11b adhes enh)
O=C(CSc1nc(O)c(Cc2ccccc2)c(=O)n1-c1ccccc1)N1CCOCC1	none
Cc1c(N=C2SCC(=O)N2/N=C\c2ccc(Br)cc2)c(=O)n(-c2ccccc2)n1C	none (no result: CYP2C19 inh, CYP2C9 inhib, CYP2C9 activ, CYP2C19 activ)
Cc1ccc(OCC(=O)n2cnnc2N)c(C)c1	none
COc1ccc2c(c1)nc(SCC(=O)c1ccc(Br)s1)n2C	CYP2C19 inh 71.9, CYP2C9 inhib 51.3 (no result: Mac1 fbg inh, CD11b adhes enh)
COc1ccc(S(=O)(=O)N2CCCC(C(=O)N3CCOCC3)C2)cc1C (stereo not drawn)	CYP2C9 activ 2.2
COC(=O)c1cc(OC)c(OC)cc1NC(=O)c1c(-c2ccccc2Cl)noc1C	CYP2C9 inhib 56
COc1ccccc1NC(=S)NC1CCCCCC1	none (no result: CYP2C19 inh, CYP2C9 inhib, CYP2C9 activ, CYP2C19 activ)
O=C(Nc1cccc(F)c1)C1CC(=O)N(c2ccc(Br)cc2)C1 (stereo not drawn)	CYP2C19 inh 63, CYP2C9 inhib 63
O=C(CCSc1ccccc1)NCCSCc1ccco1	none (no result: CYP2C19 inh, CYP2C9 inhib, CYP2C9 activ, CYP2C19 activ)
Cc1cccc(C(C)(C)C)c1OCCn1ccnc1	CYP2C19 inh 98, CYP2C9 inhib 66
CCOc1ccc(C2=C(C=Nc3c(C)n(C)n(-c4ccccc4)c3=O)C(c3ccc(F)cc3)c3ccccc3O2)cc1 (stereo not drawn)	CYP2C9 inhib 58
Cc1cccc(-c2noc(CSc3ccccc3)n2)c1	none (no result: Mac1 fbg inh, CD11b adhes enh)
CC(=O)c1cccc(NC(=O)COc2ccc(S(=O)(=O)N3CCCCC3)cc2)c1	CYP2C19 inh 67, CYP2C9 inhib 67
Cc1cccc(OCCCn2c(=O)sc3ccccc32)c1	none
Cc1[nH]c2ccccc2c1C(=O)CN1CCCCC1CCO (stereo not drawn)	none
